# Laboratory results taken from the supplement of paper PMC10498489.
# Out of some 2,300 compounds screened, about 330 (14%) showed activity. A selection follows. A number with no mark means an inactive call.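 Rule for the calls: active = median modified Z-score above 1.96; inactive = 1.96 or below.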
# System: HepG2 Srxn1-GFP reporter cells (+30 nM CDDO-Me)
# Experiment: Srxn1-GFP intensity median modified Z-score relative to plate median; higher = stronger NRF2 / oxidative stress reporter activation, active = hit call of the paper
# Conditions: 10 µM; exposure time: 24h
# In short: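 HepG2 Srxn1-GFP BAC reporter cells (20,000 per well, 96-well plates) were co-exposed to an NRF2 activator at 30 nM and compound at 10 μM (≤0.1% DMSO) for 24 h in three replicate plates. After formaldehyde fixation and Hoechst staining, confocal images were analysed per cell for cytoplasmic GFP, excluding images with under 100 cells. The value is the median over replicates of the per-plate modified Z-score of GFP intensity. Scaling used 1.4826 × median absolute deviation.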
row,Compound,Srxn1-GFP intensity median modified Z-score
1,C=C1C(=O)O[C@@H]2C[C@@]3(C)CCC[C@H](C)C3=C[C@H]12 [euspeclibcmpd1482],10.2 (active)
2,COc1ccc2c(c1)CCC1C2CC[C@@]2(C)C1CC[C@@H]2O (some centres not stated) [euspeclibcmpd2297],4.5 (active)
3,CCC(C)C1NC(=O)C(CCNCS(=O)(=O)O)NC(=O)C(NC(=O)C(CCNCS(=O)(=O)O)NC(=O)C(NC(=O)C(CCNCS(=O)(=O)O)NC(=O)CCCCC(C)C)C(C)O)CCNC(=O)C(C(C)O)NC(=O)C(CCNCS(=O)(=O)O)NC(=O)C(CCNCS(=O)(=O)O)NC(=O)C(C(C)CC)NC1=O (configuration not stated) [euspeclibcmpd2131],0.0847
4,CC1C(=NC(=O)C(NOC(C)(C)C(=O)O)c2csc(=N)[nH]2)C(=O)N1S(=O)(=O)O (configuration not stated) [euspeclibcmpd708],-0.0945
5,OCCc1ccccc1 [euspeclibcmpd771],-0.962
6,CCCCCCCC/C=C/CCCCCCCCOP(=O)(O)OCC[N+](C)(C)C [euspeclibcmpd1773],1.28
7,O=C(O)C=Cc1ccc(O)c(O)c1 [euspeclibcmpd1336],-0.408
8,COc1ccccc1-c1cc(=O)c2c(OC)cccc2o1 [euspeclibcmpd2107],2.2 (active)
9,COC(=O)CC1C(C)(C)C(OC(C)=O)C2C(OC(C)=O)C34OC2(O)C1(C)C3CCC1(C)C4=CC(=O)OC1c1ccoc1 (configuration not stated) [euspeclibcmpd1938],-0.377
10,COc1ccc(C(=O)CC(=O)O)c2c1C=CC(C)(C)O2 [euspeclibcmpd1976],-0.441
11,CCOC(=O)C(CCc1ccccc1)NC(C)C(=O)N1Cc2ccccc2CC1C(=O)O (stereo not drawn) [euspeclibcmpd521],0.162
12,C#CCCCCCCCCCCCC(O)CC(O)COC(C)=O (configuration not stated) [euspeclibcmpd1372],3.35 (active)
13,CCN(CC)CCOC(=O)C1(C2CCCCC2)CCCCC1 [euspeclibcmpd90],2.86 (active)
14,CC(=O)Oc1cccc(C(=O)O)c1OC(C)=O [euspeclibcmpd1107],0
15,NCc1ccccc1CC(=O)NC1C(=O)N2C(C(=O)O)=C(CSc3nnnn3CC(=O)O)CSC12 (configuration not stated) [euspeclibcmpd506],-0.382
16,CCC(=O)c1ccc(O)cc1 [euspeclibcmpd1262],0.156
17,CN1CCN(C2N=c3cc(Cl)ccc3=Nc3ccccc32)CC1 (configuration not stated) [euspeclibcmpd804],0.387
18,COc1cccc(OC)c1C(=O)NC1C(=O)N2C1SC(C)(C)C2C(=O)O (configuration not stated) [euspeclibcmpd2201],0.364
19,CC(C)CCCC(C)[C@H]1CCC2C3CC=C4CC(=O)CC[C@]4(C)C3CC[C@@]21C (some centres not stated) [euspeclibcmpd1330],-0.35
20,CC1CC(=O)NN=C1c1ccc(NN=C(C#N)C#N)cc1 (stereo not drawn) [euspeclibcmpd481],0.356
21,Nc1ccc(S(=O)(=O)O)cc1 [euspeclibcmpd2086],2.19 (active)
22,OCCN=CCNc1ccc(NCCNCCO)c2c(O)c3c(O)ccc(O)c3c(O)c12 [euspeclibcmpd568],-1.55
23,NC(=O)C1CCCN(Cc2cccc(CNc3ncc(F)cn3)c2)C1 (configuration not stated),1.1
24,O=C(O)C1=CC(=C(c2ccc(O)c(C(=O)O)c2)c2ccc(O)c(C(=O)O)c2)C=CC1=O [euspeclibcmpd1741],-0.835

row,Compound,Srxn1-GFP intensity median modified Z-score
1,COc1cccc(O)c1O [euspeclibcmpd1624],10.7 (active)
2,O=C1CC(=O)c2c(c(O)c3ccccc3c2O)C1=O [euspeclibcmpd1727],8.98 (active)
3,CC(=O)OCC(=O)[C@@]12N=C(C)O[C@@H]1CC1C3CC=C4CC(=O)C=C[C@]4(C)C3[C@@H](O)C[C@@]12C (some centres not stated) [euspeclibcmpd781],-0.377
4,COC(=O)C1=C(C)N=C(C)C(C(=O)OC)C1c1ccccc1[N+](=O)[O-] (configuration not stated) [euspeclibcmpd208],-0.363
5,N=c1[nH]c(N)ccc1N=Nc1ccccc1 [euspeclibcmpd230],0.85
6,COC(=O)C(Cc1ccccc1)NC(=O)C(N)CC(=O)O (configuration not stated) [euspeclibcmpd740],-0.355
7,CC1CN(C)CCN1C(=O)c1ccc(CCNS(C)(=O)=O)s1 (configuration not stated),1.16
8,O=C1c2cccc(O)c2C(=O)c2c(O)cccc21 [euspeclibcmpd3],19.4 (active)
9,CC(=O)NC(CC(=O)NC(CCC(=O)O)C(=O)O)C(=O)O (configuration not stated) [euspeclibcmpd1295],-0.164
10,NCCCC(N)C(=O)O (configuration not stated) [euspeclibcmpd2233],-0.13
11,O=C(Oc1cc(O)cc2c1CC(OC(=O)c1cc(O)c(O)c(O)c1)C(c1cc(O)c(O)c(O)c1)O2)c1cc(O)c(O)c(O)c1 (configuration not stated) [euspeclibcmpd1839],-0.336
12,Oc1c(Br)cc(Br)c2cccnc12 [euspeclibcmpd1032],4.39 (active)
13,NC(=O)N1c2ccccc2CC(=O)c2ccccc21 [euspeclibcmpd673],-0.538
14,COc1ccc(C(=O)O)c(O)c1OC [euspeclibcmpd1494],-0.416
15,CC(=O)C1CCC2C3CC(C)=C4CC(=O)CC[C@]4(C)C3[C@@H](O)C[C@]12C (stereo partly drawn) [euspeclibcmpd179],-0.562
16,C[C@]12CCC3c4ccc(OC(=O)c5ccccc5)cc4CCC3C1CCC2=O (some centres not stated) [euspeclibcmpd2153],-0.646
17,C[C@@H]1CC[C@@]2(OC1)OC1CC3C4CC=C5C[C@@H](O)CC[C@]5(C)C4CC[C@]3(C)C1[C@@H]2C (some centres not stated) [euspeclibcmpd1355],-0.393
18,O=C(O)C1=C(CSc2nnnn2CS(=O)(=O)O)CSC2C(NC(=O)C(O)c3ccccc3)C(=O)N12 (configuration not stated) [euspeclibcmpd2255],0.114
19,CC(=O)NC(CS)C(=O)O (configuration not stated) [euspeclibcmpd14],-0.532
20,CC(=O)OCC(=O)[C@@]12OC(C)(C)O[C@@H]1CC1C3CC(F)=C4CC(=O)C=C[C@]4(C)[C@@]3(F)[C@@H](O)C[C@@]12C (some centres not stated) [euspeclibcmpd130],-0.571
21,O=c1c(-c2ccc(O)cc2)coc2cc(O)cc(O)c12 [euspeclibcmpd1252],7.05 (active)
22,O[C@@H]1[C@H](O)CO[C@H]1O [euspeclibcmpd1668],-0.319
23,CC1=C(CC(=O)O)c2cc(F)ccc2C1=Cc1ccc([S+](C)[O-])cc1 (stereo not drawn) [euspeclibcmpd284],-0.29
